Results published in PubChem BioAssay.
Calls of active or inactive are those of the source.

Assays:
[1] = small molecules captured by biotinylated probe aFSTL3 – biochemical, small-molecule microarray, fluorescence 635/667, stem cell growth factor project, primary screen (AID 1064); conditions: higher = more signal;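 further: measures binding of the biotinylated anti-FSTL3 antibody to printed compounds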
[2] = binders from COS7 lysate, DM2A8 probe, primary screen, torsin A project, cell lysate, small-molecule microarray, fluorescence 635/667 (AID 1065); conditions: higher = more signal, COS7 lysate expressing mutant human TOR1A
[3] = small molecules captured by biotinylated probe aFGF2 – biochemical, small-molecule microarray, fluorescence 635/667, stem cell growth factor project, primary screen (AID 1067); conditions: higher = more signal;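 further: measures binding of biotinylated aFGF2 protein to printed compounds on slides; z-score merges feature fluorescence and signal-to-noise across triplicate slides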
[4] = small molecules captured by biotinylated probe aFGF10 – biochemical, small-molecule microarray, fluorescence 635/667, stem cell growth factor project, primary screen (AID 1071); conditions: higher = more signal;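 further: score merges 667 nm spot intensity and signal to noise from triplicate slides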
[5] = target: Neurogenic locus notch homolog protein 2 (Homo sapiens) (UniProt Q04721); experiment: small molecules binding Notch2 protein – biochemical, small-molecule microarray, 635 nm fluorescence, stem cell growth factors, primary screen (AID 1073); conditions: higher = more signal
Neurogenic locus notch homolog protein 2 (Homo sapiens), sequence (Q04721 whole entry, looked up, canonical isoform): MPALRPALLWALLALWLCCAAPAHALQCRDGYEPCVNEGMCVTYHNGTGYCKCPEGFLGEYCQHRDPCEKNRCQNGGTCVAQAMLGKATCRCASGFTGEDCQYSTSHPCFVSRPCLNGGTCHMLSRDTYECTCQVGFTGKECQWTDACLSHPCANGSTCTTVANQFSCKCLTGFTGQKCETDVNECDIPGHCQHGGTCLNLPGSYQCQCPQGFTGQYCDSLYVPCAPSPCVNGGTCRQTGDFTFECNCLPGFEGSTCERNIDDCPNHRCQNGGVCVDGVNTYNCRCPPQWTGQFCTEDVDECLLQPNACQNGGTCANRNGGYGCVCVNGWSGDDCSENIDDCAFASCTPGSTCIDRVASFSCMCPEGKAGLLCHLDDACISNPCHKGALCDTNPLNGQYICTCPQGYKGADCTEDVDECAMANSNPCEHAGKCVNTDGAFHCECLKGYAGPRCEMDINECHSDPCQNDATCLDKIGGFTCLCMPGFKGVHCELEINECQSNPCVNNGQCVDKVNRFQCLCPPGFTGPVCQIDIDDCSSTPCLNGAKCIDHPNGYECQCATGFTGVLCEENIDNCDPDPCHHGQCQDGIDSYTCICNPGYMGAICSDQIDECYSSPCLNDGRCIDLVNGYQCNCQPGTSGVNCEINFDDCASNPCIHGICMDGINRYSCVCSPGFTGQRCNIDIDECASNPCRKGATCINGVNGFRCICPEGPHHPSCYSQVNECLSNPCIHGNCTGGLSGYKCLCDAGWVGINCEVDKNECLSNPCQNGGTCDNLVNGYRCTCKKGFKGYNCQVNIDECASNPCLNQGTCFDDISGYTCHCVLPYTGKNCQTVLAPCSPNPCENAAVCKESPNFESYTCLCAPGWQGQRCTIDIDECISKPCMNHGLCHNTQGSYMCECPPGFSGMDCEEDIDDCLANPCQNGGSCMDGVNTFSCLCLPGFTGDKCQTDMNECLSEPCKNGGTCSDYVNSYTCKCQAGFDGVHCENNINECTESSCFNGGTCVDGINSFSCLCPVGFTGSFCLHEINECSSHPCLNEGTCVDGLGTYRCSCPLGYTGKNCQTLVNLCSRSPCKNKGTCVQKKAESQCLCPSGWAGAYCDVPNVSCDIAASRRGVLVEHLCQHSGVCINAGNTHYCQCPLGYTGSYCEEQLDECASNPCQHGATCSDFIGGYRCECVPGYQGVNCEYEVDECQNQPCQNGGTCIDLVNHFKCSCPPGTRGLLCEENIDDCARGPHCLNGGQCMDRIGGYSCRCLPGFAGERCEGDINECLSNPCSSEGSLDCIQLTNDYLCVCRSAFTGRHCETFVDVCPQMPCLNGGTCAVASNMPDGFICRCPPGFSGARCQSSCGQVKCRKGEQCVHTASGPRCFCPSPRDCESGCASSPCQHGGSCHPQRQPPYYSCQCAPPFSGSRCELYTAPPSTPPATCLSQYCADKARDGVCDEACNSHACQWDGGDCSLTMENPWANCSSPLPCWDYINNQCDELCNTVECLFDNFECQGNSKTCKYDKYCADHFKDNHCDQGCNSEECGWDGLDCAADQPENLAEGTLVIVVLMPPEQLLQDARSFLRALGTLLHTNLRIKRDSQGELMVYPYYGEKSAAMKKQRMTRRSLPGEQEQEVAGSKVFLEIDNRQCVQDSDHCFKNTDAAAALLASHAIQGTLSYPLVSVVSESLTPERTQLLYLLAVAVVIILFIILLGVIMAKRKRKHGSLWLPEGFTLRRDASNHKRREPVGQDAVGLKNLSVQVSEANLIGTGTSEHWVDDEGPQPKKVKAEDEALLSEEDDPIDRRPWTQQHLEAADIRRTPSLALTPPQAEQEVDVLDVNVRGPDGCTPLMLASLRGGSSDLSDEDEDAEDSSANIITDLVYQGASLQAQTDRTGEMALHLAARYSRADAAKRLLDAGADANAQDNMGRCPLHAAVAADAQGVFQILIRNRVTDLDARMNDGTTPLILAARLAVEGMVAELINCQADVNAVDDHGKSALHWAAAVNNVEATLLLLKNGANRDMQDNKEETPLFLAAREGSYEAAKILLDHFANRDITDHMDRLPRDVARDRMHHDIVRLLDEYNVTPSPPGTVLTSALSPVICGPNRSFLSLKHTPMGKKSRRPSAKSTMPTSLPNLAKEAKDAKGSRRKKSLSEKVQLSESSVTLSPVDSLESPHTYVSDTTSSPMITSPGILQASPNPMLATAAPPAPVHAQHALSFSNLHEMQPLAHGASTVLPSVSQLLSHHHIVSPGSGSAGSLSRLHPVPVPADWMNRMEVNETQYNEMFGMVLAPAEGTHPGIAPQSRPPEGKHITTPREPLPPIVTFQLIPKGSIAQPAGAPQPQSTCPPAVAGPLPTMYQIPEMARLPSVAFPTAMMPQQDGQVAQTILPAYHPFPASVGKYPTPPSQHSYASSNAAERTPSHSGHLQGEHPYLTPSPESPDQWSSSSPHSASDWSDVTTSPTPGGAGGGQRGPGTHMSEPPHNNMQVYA

[6] = target: Pro-neuregulin-1, membrane-bound isoform (Homo sapiens) (UniProt Q02297); experiment: small molecules binding neuregulin-1 protein – biochemical, small-molecule microarray, fluorescence 635/667, psychiatric disease protein project, primary screen (AID 1075); conditions: NRG1 binding, 635 nm fluorescence, higher = more signal;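 further: score combines 667 nm spot fluorescence with signal to noise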
Pro-neuregulin-1, membrane-bound isoform (Homo sapiens), sequence (Q02297 whole entry, looked up, the tested form may be a part, canonical isoform): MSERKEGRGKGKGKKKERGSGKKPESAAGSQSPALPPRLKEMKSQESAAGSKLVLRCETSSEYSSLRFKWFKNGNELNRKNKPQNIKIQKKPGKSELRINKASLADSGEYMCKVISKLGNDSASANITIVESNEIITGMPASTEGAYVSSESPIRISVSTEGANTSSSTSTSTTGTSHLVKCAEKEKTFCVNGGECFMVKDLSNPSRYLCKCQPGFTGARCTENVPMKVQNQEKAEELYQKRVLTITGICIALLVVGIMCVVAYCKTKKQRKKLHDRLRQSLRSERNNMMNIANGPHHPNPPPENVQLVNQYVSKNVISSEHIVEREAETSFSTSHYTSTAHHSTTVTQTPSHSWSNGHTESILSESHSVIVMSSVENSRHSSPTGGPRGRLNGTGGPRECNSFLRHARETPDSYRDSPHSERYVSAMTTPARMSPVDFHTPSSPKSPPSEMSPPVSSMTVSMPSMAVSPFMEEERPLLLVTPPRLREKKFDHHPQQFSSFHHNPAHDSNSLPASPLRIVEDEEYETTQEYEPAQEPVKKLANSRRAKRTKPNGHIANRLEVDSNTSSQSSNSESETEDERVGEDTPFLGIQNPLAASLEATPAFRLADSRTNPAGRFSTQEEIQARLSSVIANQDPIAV

[7] = system: Neuregulin-1 EGF-like domain; experiment: small molecules binding NRG1 EGF domain – biochemical, small-molecule microarray, 635 nm fluorescence, primary screen (AID 1081); conditions: higher = more signal;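 further: binding of the protein to compounds printed on small-molecule microarray slides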
[8] = FRG1 expression reporter modulators in myotubes – cell-based, C2C12 myotubes, firefly/Renilla luciferase, luminescence, FRG1 inhibition for FSHD, primary screen (AID 1084); conditions: FRG1 promoter luciferase, higher = more signal, called active from +8 up or from −8 down
[9] = small molecules captured by biotinylated probe aFST – biochemical, small-molecule microarray, fluorescence 635/667, stem cell growth factor project, primary screen (AID 1086); conditions: higher = more signal;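 further: score merges 667 nm fluorescence with signal-to-noise of each printed compound spot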
[10] = binders of probe aHhip on microarray, primary screen, stem cell growth factor project, biochemical, small-molecule microarray, fluorescence 635/667 (AID 1087); conditions: higher = more signal;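 further: score merges spot fluorescence at 667nm with spot signal to noise ratio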
[11] = system: PRMT1 (protein arginine N-methyltransferase 1); experiment: small molecules binding arginine methyltransferase PRMT1 – biochemical, small-molecule microarray, 635 nm fluorescence, primary screen (AID 1088); conditions: higher = more signal;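 further: binding of Prmt1 protein to compounds spotted on small-molecule microarray slides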
[12] = growth effects on S. cerevisiae YJM789 – YJM789 clinical isolate, OD600, 24 h, basal, primary screen (AID 1089); conditions: higher = more signal, called active from +8 up or from −8 down;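 further: growth of clinical yeast isolate S. cerevisiae YJM 789 seeded 1000 cells per well; test concentration not given here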
[13] = S. pombe growth modifiers, basal conditions – strain 972, OD600, 24 h, no modulator, primary screen (AID 1090);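 further: basal condition with compound alone and no growth modifier present; test concentration not given here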; conditions: S. pombe 972 growth, higher = more signal, called active from +8 up or from −8 down
[14] = budding yeast growth modifiers under rapamycin – strain BY4716, OD600, 96 h, primary screen (AID 1091); further: test concentration not given here; conditions: S. cerevisiae BY4716 + rapamycin, higher = more signal, called active from +8 up or from −8 down
[15] = target: Torsin-1A-interacting protein 2 (Homo sapiens) (UniProt Q8NFQ8); experiment: small molecules binding lysate-expressed LULL1 – cell lysate, human LULL1 lysate, 635/667 nm fluorescence, primary screen (AID 1092); conditions: small-molecule microarray, hLULL1 lysate binding, 635 nm fluorescence; higher = more signal;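 further: probe is lysate of COS7 cells overexpressing human LULL1; score merges per-feature 667 nm fluorescence with signal-to-noise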
Torsin-1A-interacting protein 2 (Homo sapiens), sequence (Q8NFQ8 whole entry, looked up): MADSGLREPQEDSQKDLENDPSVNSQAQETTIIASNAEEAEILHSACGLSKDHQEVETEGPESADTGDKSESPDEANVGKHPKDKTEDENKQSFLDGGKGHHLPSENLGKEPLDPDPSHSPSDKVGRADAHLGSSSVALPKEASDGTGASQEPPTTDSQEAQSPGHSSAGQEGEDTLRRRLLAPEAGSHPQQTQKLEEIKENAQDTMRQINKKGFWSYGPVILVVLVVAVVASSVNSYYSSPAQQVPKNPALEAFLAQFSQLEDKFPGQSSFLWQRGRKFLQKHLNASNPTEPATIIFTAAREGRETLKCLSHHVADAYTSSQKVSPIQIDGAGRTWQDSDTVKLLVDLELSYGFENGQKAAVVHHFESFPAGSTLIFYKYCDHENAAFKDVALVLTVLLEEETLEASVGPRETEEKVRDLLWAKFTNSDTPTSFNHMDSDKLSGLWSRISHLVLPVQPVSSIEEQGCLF

[16] = optical density change of DRC41 E. coli – strain DRC41, OD650, 24 h, E. coli filamentation project, primary screen (AID 1093);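 further: MC1000 strain lacking acrAB efflux and sulA so SOS filamentation is blocked; test concentration not given here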; conditions: E. coli DRC41 growth, higher = more signal, called active from +8 up or from −8 down
[17] = probe aLefty2 binding to arrayed compounds – biochemical, biotinylated probe, 635/667 nm fluorescence, primary screen (AID 1094); conditions: small-molecule microarray, higher = more signal;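 further: score merges spot fluorescence near 667 nm with spot signal-to-noise ratio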
[18] = system: Noggin (protein binding on small-molecule microarray); experiment: small molecules binding Noggin protein – biochemical, 635/667 nm fluorescence, primary screen (AID 1095); conditions: 635 nm fluorescence, higher = more signal;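 further: score merges 667 nm feature fluorescence with signal to noise over triplicate slides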
[19] = target: Neurogenic locus notch homolog protein 3 (Homo sapiens) (UniProt Q9UM47); experiment: small molecules binding NOTCH3 protein – biochemical, 635/667 nm fluorescence, primary screen (AID 1096); conditions: small-molecule microarray, 635 nm fluorescence, higher = more signal
[20] = probe aEGFR binding to arrayed compounds – biochemical, biotinylated probe, 635/667 nm fluorescence, primary screen (AID 1097); conditions: small-molecule microarray, higher = more signal;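 further: probe is a biotinylated anti-EGFR antibody binding compounds printed on slides; score combines fluorescence near 667 nm and signal to noise of each spot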

Row | SMILES | composite z-score [1] | composite z-score [2] | composite z-score [3] | composite z-score [4] | composite z-score [5] | composite z-score [6] | composite z-score [7] | z-score [8] | composite z-score [9] | composite z-score [10] | composite z-score [11] | z-score [12] | z-score [13] | z-score [14] | composite z-score [15] | z-score [16] | composite z-score [17] | composite z-score [18] | composite z-score [19] | composite z-score [20]
1 | CCOC(=O)CCN1C(=O)[C@H]2[C@H]3[C@H](O)[C@H](O)CC(=NNC(=O)OCc4ccc(OC)cc4)[C@H]3CC[C@H]2C1=O | -0.41 | 0.339 | -0.116 | 0.155 | 0.68 | 0.0204 | 0.0944 | -0.971 (inactive) | 0.245 | -0.329 | 0.271 | 0.0811 (inactive) | -0.257 (inactive) | -0.577 (inactive) | 0.282 | -0.31 (inactive) | 0.0108 | 0.335 | 0.316 | 0.0289
2 | C#CCCCON=C1[C@H]2CCn3c(=O)n(Cc4cc5c(cc4Cl)OCO5)c(=O)n3[C@H]2[C@H](O)[C@@H]2O[C@H]12 | -0.652 | 0.203 | -0.108 | 0.365 | 0.63 | 0.113 | 0.107 | -0.12 (inactive) | 0.241 | -0.0645 | 0.0698 | 0.842 (inactive) | 1.28 (inactive) | 1.63 (inactive) | 0.0322 | 0.314 (inactive) | 0.147 | 0.508 | 0.836 | -0.191
3 | C=CC[C@@H]1C=CC(ON=C(C)C)[C@@H](CO)O1 (stereo not given in full) | 0.0856 | -0.809 | -0.196 | -0.246 | -0.561 | -0.34 | -0.0889 | 1.35 (inactive) | -0.238 | 0.107 | -0.316 | 1.03 (inactive) | 0.446 (inactive) | 1.16 (inactive) | -0.632 | 0.452 (inactive) | -0.103 | -0.117 | -1.08 | -0.215
4 | CC(C)CON=C1C[C@@H](O)[C@@H](O)[C@@H]2[C@@H]3C(=O)N(Cc4ccc5c(c4)OCO5)C(=O)[C@@H]3CC[C@@H]12 | -0.345 | -0.142 | 0.0138 | 0.11 | -0.0138 | 0.474 | 0.814 | -0.197 (inactive) | -0.141 | 0.0659 | 0.731 | -0.12 (inactive) | 0.54 (inactive) | -0.409 (inactive) | 1.69 | -0.38 (inactive) | -0.195 | 0.697 | -0.173 | -0.192
5 | OC[C@H]1O[C@H](C#Cc2ccccc2)C=C[C@@H]1O | -0.406 | -0.437 | -0.0732 | 0.325 | 0.322 | 0.0659 | 0.0463 | -0.999 (inactive) | 0.101 | 0.107 | 0.232 | 0.643 (inactive) | -1.33 (inactive) | -0.98 (inactive) | 0.233 | 0.897 (inactive) | -0.113 | 0.498 | 0.609 | -0.124
6 | CC(=O)OC[C@H]1O[C@H](CC=NO[C@H](C)c2cn([C@@H]3COC[C@H]3O)nn2)C=C[C@@H]1OC(C)=O | -0.239 | 0.0556 | -0.131 | 0.294 | 0.277 | -0.0528 | 0.422 | -0.956 (inactive) | -0.149 | -0.0673 | 0.611 | -2 (inactive) | -0.535 (inactive) | -0.277 (inactive) | -0.3 | -0.763 (inactive) | -0.23 | 0.411 | 0.212 | -0.0845
7 | C[C@H]1CC[C@@H](C(=O)O)N[C@@H]1c1ccc(C#Cc2ccccc2)cc1 | -0.214 | 0.0872 | 0.0166 | 0.505 | 1.32 | 0.736 | 1.24 | 3.31 (inactive) | 0.316 | 0.176 | 1.52 | -26.4 (active) | -21.1 (active) | -3.15 (inactive) | 1.78 | 0.161 (inactive) | -0.0615 | 0.875 | 1.09 | 0.0651
8 | CC(C)(C)N1C(=O)[C@H]2[C@H]3[C@H](O)[C@H](O)CC(=NOC[C@@H](O)COCc4ccco4)[C@H]3CC[C@H]2C1=O | 0.784 | 0.733 | -0.0423 | 0.227 | 0.0009 | 0.107 | 0.173 | -0.241 (inactive) | 0.616 | -0.0003 | 0.446 | 0.009 (inactive) | 0.287 (inactive) | -0.229 (inactive) | 0.937 | 0.697 (inactive) | 0.0913 | -0.192 | -0.0654 | -0.12
9 | COC(=O)[C@H](C)NC(=O)CCC1CC(OC(=O)NCc2cccc3ccccc23)CC2(CCCC(COC(=O)NCCC(C)C)O2)O1 (stereo not given in full) | -0.478 | 0.151 | -0.167 | 0.0257 | 0.0502 | 0.543 | 1.02 | 1.5 (inactive) | 0.0638 | -0.264 | 0.651 | -0.518 (inactive) | -1.07 (inactive) | -0.642 (inactive) | 1.84 | 0.384 (inactive) | -0.205 | 0.352 | 0.504 | -0.112
10 | CCN1C(=O)[C@H]2[C@@H]3C(=CC[C@H]2C1=O)C(=O)[C@H]1O[C@H]1[C@H]3O | -0.538 | -0.0147 | -0.0996 | 0.465 | 0.613 | 0.0141 | 0.73 | -2.63 (inactive) | 0.167 | -0.0346 | 0.833 | 0.367 (inactive) | -0.3 (inactive) | 0.247 (inactive) | -0.176 | -0.763 (inactive) | -0.138 | 0.609 | 0.732 | 0.0107
